# Data reported in PubChem BioAssay (NCATS).
# Inconclusive results are not listed. A call without a number means that no potency is given here. Active and inactive are the calls of the source. The call rests on the fitted dose curve; in most records, active means well fitted cell-killing curve with a large enough effect; inconclusive means small, poorly fitted or top-dose-only effect; inactive means flat fitted curve, though single readings scatter. Square brackets hold non-standard residues; d marks the D form. Peptide text beside a SMILES is read from it. ξ: configuration not given here. ξL = CC(C)CC(N)C(=O)O
# Assay: SDT Cancer Cell Toxicity qHTS against the NCATS CANVASS Library (AID 1347365); further: nearly all actives have a fitted effect of over 60% in size
# Settings: SDT dog glioma viability, ATP luminescence, 72 h; series mostly up to 46.1 µM
# Outline: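 SDT dog glioma cells (500/well) exposed to an 11-point compound series for 72 hr at 37C, 5% CO2. Cytotoxicity read as ATP content by CellTiterGlo luminescence; bortezomib titration as control.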
# Potency means the concentration at half of the fitted maximal effect.
row,Compound,Potency
1,CC(=O)N[C@H](C)c1nc(/C=C/C=C/C(=O)CC2CC(=O)CC[C@]2(C)O)cs1 (some centres undefined),inactive
2,CN1C(=O)C(=O)N2C(=C[C@]3(c4c[nH]c5ccccc45)c4ccccc4N[C@H]23)C1=O,inactive
3,CN1CC[C@]23c4ccccc4N[C@H]1[C@]21CCN(C)[C@H]3Nc2ccccc21,inactive
4,C/C=C1/C2=CCCN3C(=O)O[C@H]([C@H]1O)[C@H]23,inactive
5,O=C1CC(c2ccc(O)cc2)Oc2ccccc21 (centres undefined),20.9 µM (active)
6,COc1c(O)cc(O)c2c(=O)cc(-c3ccccc3)oc12,inactive
7,COC1C(C)OC(OCC23C[C@@H]4[C@H](C)CC[C@H]4C4(C=O)CC2C=C(C(C)C)C34C(=O)O)[C@@H](O)[C@H]1O (some centres undefined),inactive
8,COc1ccc(-c2oc3cc(OC)cc(OC)c3c(=O)c2O)cc1,10.5 µM (active)
9,CC[C@@H](C)[C@H]1NC(=O)C(CC(C)C)NC(=O)[C@@H](CC(C)C)NC(=O)[C@H](Cc2c[nH]c3ccccc23)NC(=O)CNC(=O)[C@@H](CC(N)=O)NC1=O (stereo partly drawn) (cyclo(GW[dL][ξL][dI][dN])),16.6 µM (active)
10,Cc1cc(O)cc2c1C(=O)c1c(O)cc(O)cc1C2=O,inactive
11,C=C(C)C(=O)O[C@H]1C[C@@]2(C)OC(=CC2=O)/C(C)=C\[C@H]2OC(=O)C(=C)[C@H]12,1.66 µM (active)
12,C=C[C@]1(C)CC[C@@H]([C@H](C)C(=O)CC=C(C)C)O1,inactive
13,CC[C@@H]1C[C@@]2(CC)OC(=O)[C@@]3(CC)[C@H](CC)[C@@H]1[C@@H]23,inactive
14,[C-]#[N+][C@@]12C(=O)[C@@H]3[C@@H](O[C@@]4(C(=O)N(C)c5cccc1c54)C3(C)C)C(=O)[C@@]2(C)C=C,inactive
